Whole data set: some 110,000 compounds, median “z-score” near -0.1, cut for the highest 2% near 2. The sample holds the highest values, similar compounds and a random draw of the others, so the mix is not that of the screen. The source made the active and inactive calls.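 Rule for the calls: active = z-score in the third read window above 3 or below -3; inactive = the rest.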

The experiment deals with Metabotropic glutamate receptor 8 (Rattus norvegicus) (UniProt P70579). Kind of experiment: mGluR8 Gi/Go-coupled signaling modulation – cell-based, rat, thallium flux, HTS, primary screen (AID 488969). Particulars: HEK293 rat mGluR8, GIRK (G protein-gated inwardly rectifying potassium channel) thallium flux, FluoZin2; at 10 µM; stronger effect = higher value; submaximal glutamate (EC20) added with thallium.
Metabotropic glutamate receptor 8 (Rattus norvegicus), sequence (P70579 whole entry, looked up): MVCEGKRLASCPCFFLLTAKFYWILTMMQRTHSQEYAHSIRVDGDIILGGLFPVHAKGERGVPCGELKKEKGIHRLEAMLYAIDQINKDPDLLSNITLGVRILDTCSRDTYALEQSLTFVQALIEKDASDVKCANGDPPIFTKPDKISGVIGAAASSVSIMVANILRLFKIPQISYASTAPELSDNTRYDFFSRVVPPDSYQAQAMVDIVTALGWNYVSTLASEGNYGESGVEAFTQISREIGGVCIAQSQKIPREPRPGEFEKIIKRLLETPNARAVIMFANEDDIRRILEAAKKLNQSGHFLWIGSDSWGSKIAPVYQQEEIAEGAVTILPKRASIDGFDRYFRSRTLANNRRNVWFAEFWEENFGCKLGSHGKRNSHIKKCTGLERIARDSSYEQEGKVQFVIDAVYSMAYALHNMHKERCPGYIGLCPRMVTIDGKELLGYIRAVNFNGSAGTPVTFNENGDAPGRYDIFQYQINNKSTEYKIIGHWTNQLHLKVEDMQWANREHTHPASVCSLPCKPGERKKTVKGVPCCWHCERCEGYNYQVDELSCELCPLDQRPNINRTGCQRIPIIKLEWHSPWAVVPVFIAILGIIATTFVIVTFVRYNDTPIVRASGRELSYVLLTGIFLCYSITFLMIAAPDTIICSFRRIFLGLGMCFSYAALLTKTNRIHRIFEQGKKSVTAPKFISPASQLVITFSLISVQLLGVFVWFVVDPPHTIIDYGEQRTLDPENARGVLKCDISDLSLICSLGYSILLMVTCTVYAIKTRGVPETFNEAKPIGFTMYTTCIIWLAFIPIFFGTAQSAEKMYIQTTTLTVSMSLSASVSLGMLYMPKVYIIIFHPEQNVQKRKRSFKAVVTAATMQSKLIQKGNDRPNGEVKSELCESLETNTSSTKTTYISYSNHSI
Regarding `COc1ccc(NC(=O)CSc2nnc(Cn3cnc4ccccc43)n2C)cc1`, the z-score is 0.66. On to `O=C(NCCc1ccc(Cl)cc1)Nc1cccc(Cl)c1`, for which the z-score stood at 0.529. Next, `CC(C)(C)c1ccc(C(=O)NC(=S)NCC2CCCO2)cc1` (centres undefined): 1.62. With `COc1ccc(NC(=O)C2CCCN(S(=O)(=O)c3cccs3)C2)cc1OC` (centres undefined), the z-score amounted to -0.257.

Take `CCN1CCN(C(=O)c2ccc3c(=O)n(C4CCCC4)c(=S)[nH]c3c2)CC1`: the z-score was 5.09 (active). Next, `O=C(OCc1ccccc1)C1CCCN1C(=O)c1cccs1` (centres undefined): -0.219. Next, `O=C(COc1ccc(CO)cc1Cl)Nc1ccc(F)cc1`: 0.647. Then `CC(C)(C)NS(=O)(=O)c1ccc2c(c1)oc(=O)c1cc(S(=O)(=O)NC(C)(C)C)ccc12`, with -0.0322; and `Cc1cc(C(=O)CSc2nc3ccccc3o2)c(C)n1CC1CCCO1` (centres undefined), with -0.415. Take `CCN(CC)S(=O)(=O)c1csc(C(=O)OCC(=O)c2ccccc2)c1`: the z-score was -0.217. Next, `Cc1ccc(Cl)c2c1NC(=O)C2(O)CC(=O)c1ccc(F)cc1` (centres undefined): -0.203.

Regarding `Cc1noc2c1C(c1ccc(N(C)C)cc1)C1=C(CC(C)(C)CC1=O)N2` (centres undefined), the z-score came out at -0.142.

Consider `CCC(CC)c1nnc(NC(=O)c2ccc3ccccc3n2)s1`, for which the z-score is 11.4 (active). Next, `O=C(Cc1csc(-c2ccccc2)n1)NCc1ccc(F)cc1`: -0.252; `CC1CC(C)CN(C(=S)Nc2ccc(OC(F)F)cc2)C1` (centres undefined): -0.115; `Cc1ccc(-c2nnc(CSc3nc(C(C)C)nc4sc(C)c(C)c34)o2)cc1`: 1.42. Next, `O=C(COC(=O)C1CC2C=CC1C2)Nc1ccc2c(c1)OC(F)(F)O2` (centres undefined): 4.04 (active); `O=C(Nc1nc(-c2cc(Cl)sc2Cl)cs1)c1ccc(Br)s1`: 0.0927; `CCOC(=O)c1cn(-c2ccccc2CO)c2c(F)c(F)c(F)cc2c1=O`: -0.237. Then `COc1ccc(-n2c(C)nc3cc(C(=O)NCc4ccc5c(c4)OCO5)ccc32)cc1`, with -0.347; and `CCC(c1nnnn1C(C)(C)C)N(Cc1ccco1)Cc1cc2cccc(C)c2[nH]c1=O` (centres undefined), with 0.737; and `COc1ccc(-c2nc(Cn3c(SCc4ccc(F)cc4)nc4ccncc43)c(C)o2)cc1OC`, with 0.565. With `CN1CCN(CC(=O)Nc2ccc(Oc3ccccc3)cc2)CC1`, the z-score is 1.4. Next, `OC(COc1ccc(OCc2ccccc2)cc1)CN1CCCCC1` (centres undefined): 2.76; `COc1cc(CCN2C(=O)c3cccc4cccc(c34)C2=O)c(S(=O)(=O)NCCCO)cc1OC`: 0.452. Then `Cc1ccsc1/C=N/NC(=O)C1CC(=O)N(c2ccccc2)C1` (centres undefined), with 0.243; and `CC(C)c1cc(C(F)(F)F)n2nc(C(=O)Nc3ccc4c(c3)OCO4)cc2n1`, with 4.57 (active). As for `CNc1nc(SCc2ccccc2Cl)nc2c1CCCC2`, the z-score is -0.358. As to `Cc1ccc([N+](=O)[O-])cc1NC(=S)NC(=O)c1cccs1`, the z-score turned out to be 2.46.

Source of the values: PubChem BioAssay AID488969 (Vanderbilt High Throughput Screening Facility, 2010).
